Source: PubChem BioAssay
KB-V1 cytotox – qHTS assay for MDR1-selective chemotherapeutics: Primary screen using the drug-selected MDR subline cells KB-V1 | KB-V1 MDR cells viability, CellTiter-Glo, 72 h | Potency, µM (doses to about 46.1 µM), usual class: cytotoxic | 400,000 tested, 3.4% active | AID 1347076, 2019; note: % is set by controls: 0 for no effect and ±100 for the full control effect; nearly all actives have a fitted effect of over 60% in size
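Luminescent ATP read-out (CellTiter-Glo, 10 min) measures survival of drug-selected KB-V1 MDR cells after 72 h, 37 degrees C compound exposure. Medium: phenol-red-free DMEM, 10% FBS. Values from fitted concentration-response curves.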
KB-3-1 tox – qHTS assay for MDR1-selective chemotherapeutics: Primary screen using the parental adenocarcinoma cell KB-3-1. Potency, µM (top dose mostly 46.1 µM), most hits filed as cytotoxic. 400,000 tested, 1.4% active. KB-3-1 viability, CellTiter-Glo ATP luminescence, 72 h. AID 1347075, 2019; note: % is set by controls: 0 for no effect and ±100 for the full control effect; nearly all actives have a fitted effect of over 60% in size
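Luminescent ATP read-out (CellTiter-Glo) measures survival of drug-naive KB-3-1 cells after 72 h compound exposure at 37 °C. Titration series was screened from lowest to highest concentration, with DMSO vehicle plates as background controls.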
HT1080 IDH1KD tx – qHTS for induction of synthetic lethality in tumor cells producing 2HG: qHTS for the HT-1080-IDH1KD cell line; HT-1080 IDH1 knockdown viability, ATP luminescence, 48 h; Potency, µM (doses to about 46.1 µM), for inactives: top-dose activity, negative = toxicity, usual class: cytotoxic; 360,000 tested, 2% active;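 note: 0% = DMSO wells and -100% = cell-free medium wells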
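Assay cells: HT-1080 with IDH1 knockdown, 750 per well, RPMI/5% FBS. Exposure: 48 h at 37 °C following 2 h pre-incubation. Read: CellTiter-Glo luminescence; fitted concentration-response, curve class assigned.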
MCF10A rerep – A quantitative high throughput screen for small molecules that induce DNA re-replication in MCF 10a normal breast cells | MCF 10A DNA re-replication, Hoechst nuclear intensity, 48 h | Potency, µM (series often up to 46.1 µM), without a hit: at the top dose activity, positive = re-replication, most hits filed as activators | 350,000 tested, 2.9% active; note: % of control where 0% means no effect; nearly all actives have a fitted effect of over 50% in size
SW480 rereplic – A quantitative high throughput screen for small molecules that induce DNA re-replication in SW480 colon adenocarcinoma cells. SW480 DNA re-replication, Hoechst DNA content imaging, 48 h. Potency, µM (doses to about 46.1 µM), without a hit: at the top dose re-replication activation, actives largely listed as activators. 340,000 tested, 1.8% active; note: % of control where 0% means no effect; nearly all actives have a fitted effect of over 55% in size
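Image-based read-out: total Hoechst fluorescence of nuclei (405 nm excitation, 500-530 nm emission), with hits raising the fraction of high-intensity nuclei. SW480 colon cells incubated 48 hr with compounds at 37 C.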
HT1080NT lethal – qHTS for induction of synthetic lethality in tumor cells producing 2HG: qHTS for the HT-1080-NT fibrosarcoma cell line | HT-1080-NT fibrosarcoma viability, CellTiter-Glo ATP luminescence, 48 h | Potency, µM (doses to about 46.1 µM), without a hit: top-dose activity, negative = less viability, hits mostly cytotoxic | 360,000 tested, 1.6% active | AID 686970, 2013;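 note: NT is the 2HG producing partner of a matched IDH1 knockdown line; 0% = DMSO-treated cells and -100% = media-only wells without cells; nearly all actives have a fitted effect of over 55% in size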
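A 48-hour cytotoxicity screen used HT-1080-NT cells plated 2 hours before compound delivery. ATP-based CellTiter-Glo luminescence measured viability, normalized to DMSO and no-cell controls.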
Starred values were filed as active, the others as inactive; i = inactive; ? = inconclusive; . = not tested or not shown; [ ] = another dose, or the depositor's remark. Rows were chosen to be rich in hits. Some 7.9% of all compounds tested hit in one or more screens of this group. Calls come from the whole dose curve; as a rule, active = well fitted curve in the direction sought with a large enough effect; inconclusive = small, poorly fitted or top-dose-only effect, or another doubt; inactive = no such curve, though single readings can be large; an effect the other way counts as inactive or inconclusive. Potency is the fitted concentration of half-maximal effect.

SMILES | KB-V1 cytotox | KB-3-1 tox | HT1080 IDH1KD tx | MCF10A rerep | SW480 rereplic | HT1080NT lethal
CC1CC1C(=O)Nc1ccc(S(=O)(=O)N2CCCCC2)cc1 (centres undefined) | 10µM* | i | -2% | 15% | -12% | -4%
Cc1ccc2c(c1)N(C)/C(=C/c1cccc[n+]1C)S2 | i | 0.92µM* | 10µM* | ? | ? | 21µM*
CC(C)CC(=O)NC(=S)Nc1ccc(S(=O)(=O)N2CCN(C)CC2)cc1 | i | i | -3% | 16% | ? | -5%
COCCn1ccc2c(OCC(=O)Nc3cccc(OC)c3)cccc2c1=O | ? | i | . | . | . | .
CCn1c(SCC(=O)Nc2cc(C)on2)nc2sc3c(c2c1=O)CCCC3 | i | i | ? | ? | ? | 10µM*
CC(NC(=O)CCSCCC(=O)NC(C)c1ccccc1)c1ccccc1 (centres undefined) | 16µM* | i | ? | 15% | -2% | 7%
Oc1ccc(N2CCN(Cc3ccc(OCCCN4CCCCC4)cc3)CC2)cc1 | i | i | -14% | ? | ? | -12%
COC(=O)C1=CNC=C(C(=O)OC)C1c1ccccc1Cl | i | i | 3% | ? | ? | 10%
CN1Cc2c(N3CCOCC3)nc3sc(C(=O)c4ccccc4)c(N)c3c2CC1(C)C | i | i | -10% | 21µM* | ? | -14%
COc1ccc(S(=O)(=O)NCC(=O)Nc2ccc3c(c2)OCCO3)cc1OC | i | i | -4% | 1% | 5% | -1%
COc1cc2c(NC3CCN(C)CC3)nc(N3CCCCC3)nc2cc1OCCCN(C)C | i | ? | . | . | . | .
CCOc1cccc(/C=N/NC(=S)Nc2ccccc2[N+](=O)[O-])c1O | i | i | 16µM* | 10% | 9% | ?
COc1cc(Cl)ccc1NC(=S)N(CCCN1CCOCC1)Cc1cn(C)c2ccccc12 | i | ? | ? | ? | ? | ?
Cc1ccnc(NC(=O)c2cccc(OC(F)F)c2)n1 | i | i | 16% | 5% | -9% | 0%
COc1ccc2oc(=O)c(-c3csc(Nc4ccc(O)cc4)n3)cc2c1 | ? | ? | ? | 4.1µM* | ? | ?
COCc1cc(=O)[nH]c(SCCS(=O)(=O)c2ccc(Cl)cc2Cl)n1 | ? | ? | -6% | 16µM* | 16% | -2%
CC(=O)Nc1ccc(-c2csc(NC(=O)Cc3ccccc3F)n2)cc1 | i | i | -9% | -7% | -68% | -1%
CCN(CC(=O)Nc1cc(C)on1)CC(=O)Nc1ccccc1C(F)(F)F | 18µM* | i | -10% | 32% | 28% | -5%
CCNC(=O)c1cc2c(c(-c3cccc(-c4cncnc4)c3)n1)[C@@H](CCO)N(C(C)=O)C2 | i | i | -3% | . | . | 9%
c1ccc(-[n+]2nc(Nc3cccc4ccccc34)sc2-c2c3ccccc3cc3ccccc23)cc1 | i | i | 8.2µM* | 9% | -8%[9.22 µM] | 3.7µM*
CC1=CN2C(=N)/C(=C/c3ccc([N+](=O)[O-])o3)C(=O)N=C2S1 | i | i | ? | ? | 16µM* | ?
O=C(Cn1c(=O)c2cccn2c2ccccc21)NCCCN1CCCCC1 | ? | i | 5% | -3% | 11% | 2%
CCN(c1ccc(N=Cc2c(O)n(Cc3ccc(OC)cc3)c(=O)c3ccccc23)cc1)C(C)C | i | i | 20% | 7.3µM* | ? | 11%
